Assay outcomes (PubChem BioAssay)
Compounds with a hit are over-represented: about 7.2% of the library has one in this group of screens.
MARV entry inh – inhibitors of Marburg virus binding or cell entry | Marburg virus pseudotyped entry inhibition, cell reporter | AID 540276 | Potency, µM (highest dose often 37.8 µM), inactives show at the top dose activity change, negative = inhibition, hits mostly inhibitors | 300,000 tested, 1.8% active; calls by dose curve; tested in HEK293 cells; note: % is set by controls: 0 for no effect and ±100 for the full control effect
Lassa entry inh – inhibitors of Lassa virus binding or cell entry. Lassa virus pseudotype entry inhibition, cell reporter. Potency, µM (highest dose often 37.9 µM), for inactives: top-dose activity change, negative = inhibition, most hits filed as inhibitors. 300,000 tested, 1.2% active; calls by dose curve; tested in HEK293 cells; note: % is set by controls: 0 for no effect and ±100 for the full control effect; nearly all actives have a fitted effect of over 50% in size
HCV inh – blocks hepatitis C virus; 340,000 tested, 3.4% active; Potency, µM (top dose mostly 41.8 µM), for inactives: top-dose activity change, negative = inhibition, usual class: inhibitors; AID 651820; Huh7.5.1 HCVcc-Cre infection, luciferase reporter, 44 h; note: % is set by controls: 0 for no effect and ±100 for the full control effect
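Infectious HCVcc-Cre (~0.5 moi) was added to cells just after compound, with cells seeded 4 h earlier at 1,000 per well. Luciferase activity after 44 h culture reported infection; substrate was incubated 15 min at room temperature before reading.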
Sm TGR block – inhibitors of Schistosoma mansoni thioredoxin glutathione reductase. Q962Y6. purified TGR, DTNB reduction, TNB absorbance 405 nm. Potency, µM (titrated, usually from 114 µM), for inactives: top-dose activity change, negative = inhibition, usual class: inhibitors. 360,000 tested, 3% active; note: % is set by controls: 0 for no effect and ±100 for the full control effect; nearly all actives have a fitted effect of over 60% in size
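Kinetic colorimetric format: TGR-catalysed, NADPH-driven DTNB reduction monitored via TNB absorbance. Enzyme dispensed at 20 nM; compound exposure 15 min at room temperature before reaction start.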
FMDV inh – foot and mouth disease virus antiviral activity; FMDV antiviral cell-based qHTS; Potency, µM (titrated, usually from 57.9 µM), without a hit: at the highest dose activity change, negative = inhibition, usual class: inhibitors; 410,000 tested, 1.2% active; AID 1159524; calls by dose curve; tested in HEK293T cells; note: read-out not given here; % is set by controls: 0 for no effect and ±100 for the full control effect; nearly all actives have a fitted effect of over 45% in size
RE007 growth inh – less growth of the S. pombe RE007 Vpr strain. S. pombe RE007 Vpr strain, BacTiter-Glo ATP luminescence, 24 h. Potency, µM (doses to about 92.2 µM), inactives show at the top dose activity change, negative = less growth, usual class: inhibitors. 360,000 tested, 0.21% active; active = well fitted falling curve with a large enough effect; inconclusive = small, poorly fitted or top-dose-only effect; inactive = no such curve, though single readings can be large or run the other way; note: % is set by controls: 0 for no effect and ±100 for the full control effect; nearly all actives have a fitted effect of over 50% in size
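Fission yeast strain RE007, carrying one chromosomally integrated HIV-1 vpr copy, was seeded at OD 0.01 in PMG+AL medium with 23 nL pinned compound. After 24 h at 30 °C and 99% humidity, viability was read by BacTiter-Glo luminescence.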
HCV inh confirm – confirmation of hepatitis C virus inhibitors; shares compounds with HCV inh; HCVcc-Cre infectious virus cell assay, luciferase, inhibition; Potency, µM (doses to about 41.8 µM), for inactives: at the highest dose activity, negative = inhibition, hits mostly inhibitors; 640 tested, 78% active; note: nearly all actives have a fitted effect of over 80% in size
HCV cytotox – counter-screen for HCV inhibitors: host cell cytotoxicity; HCV host cell line cytotoxicity counterscreen; Potency, µM (top dose mostly 41.8 µM), inactives show at the top dose activity change, negative = cytotoxicity, most hits filed as inhibitors; AID 720576; 640 tested, 22% active; shares compounds with HCV inh;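 note: 44 h compound exposure; % is set by controls: 0 for no effect and ±100 for the full control effect; nearly all actives have a fitted effect of over 55% in size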
* hit, by the source's call; ? = inconclusive; . = not tested or not shown; [ ] = remark or other dose. Unless noted, calls come from the whole dose curve; as a rule, active = well fitted curve in the direction sought with a large enough effect; inconclusive = small, poorly fitted or top-dose-only effect, or another doubt; inactive = no such curve, though single readings can be large; an effect the other way counts as inactive or inconclusive. Potency is the fitted concentration of half-maximal effect.

SMILES	MARV entry inh	Lassa entry inh	HCV inh	Sm TGR block	FMDV inh	RE007 growth inh	HCV inh confirm	HCV cytotox
Cn1cccc1C(=O)N1CCC2(CCCN(Cc3ccccc3)C2)CC1	.	.	.	.	-13%	.	.	.
O=C(N/N=C/c1ccc[nH]1)c1ccc(Cl)cc1	-19%	?	5µM*	-6%	56%	.	14µM*	14µM*
Clc1ccc2nc(-c3ccc(Br)s3)cn2c1	?	8.2µM*	?	-33%	-18%	-16%	6.3µM*	?
Cc1sc(NC(=O)Cc2ccc3c(c2)OCO3)nc1-c1ccc2c(c1)CCN2C(=O)c1ccc(F)cc1	?	?	1.3µM*	-18%	?	-16%	7.9µM*	-21%
O=C(Nc1cccc(F)c1)c1ccc2c(c1)N(Cc1ccccc1)C(=O)c1ccccc1S2(=O)=O	?	-20%[46.1 µM]	.	1%	0%	.	.	.
FCCCOc1ccc(-c2nccc(-c3ccc(F)cc3)n2)cc1	0%[46.1 µM]	4%	?	6%	-13%	-25%	?	15%
Cc1csc(=O)n1CCC(=O)OCC(=O)NCc1ccc(Cl)cc1Cl	-4%	1%	11%	-1%	-9%	10%	.	.
COc1ccccc1NS(=O)(=O)c1cc(NC(=O)/C=C/c2cccs2)ccc1N1CCOCC1	?	-4%	?	-6%	55%	.	20µM*	10%
CCOc1nc(-c2ccccc2O)nc2ccccc12	3%	2%	?	11%	.	-20%	6.3µM*	0.89µM*
CCOc1cc(-c2noc(-c3ccncc3)n2)cc(Br)c1OC	-29%	-29%	?	4%	3%	-14%	?	25%
CCn1nnc(-c2ccccc2NC(=O)C(F)(F)F)n1	9%	19%	?	-1%	.	-1%	?	-17%
COc1cc(OC)c(NC(=O)Nc2ccc(OC)c(OC)c2)cc1Cl	?	25%	2.5µM*	-9%	4%	-6%	-21%	-25%
O=C(NCCN1Cc2ccccc2OC(c2ccsc2)C1)c1ccc2[nH]ccc2c1 (stereo unspecified)	.	.	.	.	1%	.	.	.
CCOc1ccc(CCNC(=O)c2cnc3c(-c4ccc(F)cc4)c(C)nn3c2C)cc1	.	-16%[46.1 µM]	.	-9%	-9%	.	.	.
COc1ccc(C[C@H]2NC[C@H](O)[C@H]2OC(C)=O)cc1	.	.	?	.	?	-16%[18.4 µM]	7µM*	-12%
COc1ccc2c(c1)sc(N)[n+]2Cc1cc(C)cc2cccnc12	?	?	8.9µM*	-9%	0%	-17%	16µM*	?
O=C(Nc1ccc(CN2CCS(=O)(=O)CC2)cc1)c1ccc(C(F)(F)F)cc1	?	-29%	5.6µM*	12%	?	6%	5µM*	13µM*
CCOC(=O)C1CCCN(S(=O)(=O)c2ccc(S(=O)(=O)N(CC)CC)cc2)C1 (stereo unspecified)	.	.	0.89µM*	3%	?	9%	0.7µM*	1.8µM*
CN(C(=O)Cn1cc(S(=O)(=O)Cc2ccccc2Cl)c2ccccc21)c1ccccc1	.	?	.	7%	-13%	.	.	.
Cn1c(SCc2ccc(F)cc2Cl)nc2ccccc2c1=O	?	?	?	-12%	?	-11%	6.3µM*	14µM*
CCOC(=O)c1cc2c(ccc3nc(C)c(C)c32)[nH]c1C	.	.	3.2µM*	-8%	2%	-12%	13µM*	20%
Cc1cccc(N2CCc3c2nc2ccccc2c3N)c1	?	-3%	8.9µM*	-8%	-18%	-11%	22µM*	-24%
O=C(c1ccccc1NS(=O)(=O)c1ccc2c(c1)OCCO2)N1CCOCC1	-8%	-5%	11%	-26%	.	-11%	.	.
O=C(NCc1ccc(F)cc1)c1cnc(N2CCCCC2)c2ccccc12	.	?	.	-106%	-30%	.	.	.
CC(C)c1ccc(NS(=O)(=O)c2ccc3nc(-c4ccccc4)[nH]c3c2)cc1	?	?	.	3%	-1%	.	.	.
SMILES	MARV entry inh	Lassa entry inh	HCV inh	Sm TGR block	FMDV inh	RE007 growth inh	HCV inh confirm	HCV cytotox
O=C1S/C(=C/c2ccc(N3CCOCC3)o2)C(=O)N1Cc1c(F)cccc1Cl	?	7%	?	?	9%	-8%	13µM*	11%
CC(C)NC1CCC(Nc2ccnc3cc(Cl)ccc23)CC1 (stereo unspecified)	2.8µM*	?	2.8µM*	.	-32%	1%	4µM*	-72%
Cc1ccc(Cn2ncc3c(N4CCN(CCc5ccccc5)CC4)ncnc32)cc1	?	-20%	5µM*	11%	?	-3%	11µM*	25µM*
O=C(Nc1ccc(S(=O)(=O)Nc2ccccc2)cc1)c1ccc(CN2CCOCC2)cc1	.	.	2.2µM*	2%	?	11%	1.8µM*	-93%
C=CCNC(=S)N/N=C/c1ccc(C(F)(F)F)cc1	.	.	8.9µM*	-10%	?	-9%	8.9µM*	13µM*
Cc1cccc(Cn2c(NCCO)nc3c2c(=O)n(C)c(=O)n3C)c1	?	-29%	1.8µM*	0%	?	9%	4µM*	2.5µM*
CCCOc1ccc(N2C(=O)CC(N3CCN(c4ccc([N+](=O)[O-])cc4)CC3)C2=O)cc1 (stereo unspecified)	20%[46.1 µM]	11%[46.1 µM]	?	-31%	9%	0%	.	.
Cc1noc(/C=C/c2ccccc2F)c1S(=O)(=O)N1CCC(C(=O)N2CCN(C)CC2)CC1	.	.	4µM*	1%	-6%	-3%	22µM*	?
COCCCn1c(SCc2ccccc2)nc2cc(OC)c(OC)cc2c1=N	-1%	?	?	-11%	-16%	-16%	14µM*	58%
CCNC(=S)/N=C(\N)Nc1nc(C)c2cc(C)ccc2n1	?	.	3.2µM*	61%	61%	0%	?	-29%
O=C(c1ccco1)N1CCC2(CCCN(C(c3ccccc3)c3ccccc3)C2)CC1	.	.	.	.	-27%	.	.	.
CCN1C(=O)/C(=C\c2cccs2)C(C(=O)OC)=C1C	-7%	5%	4µM*	-24%	-12%	-19%	?	?
Cc1ccc2nc3c(cc(C#N)c(=O)n3-c3nnc(SCc4ccc(F)cc4)s3)c(=O)n2c1	?	?	.	-13%	13%	.	.	.
O=C(Nc1ccccc1)Nc1ccc(Oc2ncnc3cc(Cl)ccc23)nc1	6%[46.1 µM]	0%[46.1 µM]	14%	8%	-9%	1%	.	.
Cc1ccc(OCC(=O)Nc2ccc(N3CCN(C(=O)c4ccc(C)cc4)CC3)cc2)cc1	27%[46.1 µM]	1%[46.1 µM]	16%	0%	-7%	1%	.	.
C=CCC[C@H](Cc1ccc(F)cc1)C(=O)OC[C@@H](C)NC(=O)[C@H](CC=C)CC(=O)NCCO	.	.	?	.	-5%	2%	.	.
